# Article PMC7862700, “An all-to-all approach to the identification of sequence-specific readers for epigenetic DNA modifications on cytosine”
# Key:
# Experiment in all cases: DAPPL (digital affinity profiling via proximity ligation, sequencing); 10 mM Tris-HCl pH 7.5, 50 mM NaCl, 1 mM DTT, 4% glycerol, room temperature, 30 min; GST-TFs on glutathione beads, 16-mer random dsDNA library, 0.1% formaldehyde crosslink after washing; high values mean tight binding
# Conditions in all cases: protein: recombinant; tags: N-terminal GST; dsDNA, one strand shown
# FLI1 = biological target: T1, FLI1 (Homo sapiens, UniProt Q01543 1-452)
# T1 sequence: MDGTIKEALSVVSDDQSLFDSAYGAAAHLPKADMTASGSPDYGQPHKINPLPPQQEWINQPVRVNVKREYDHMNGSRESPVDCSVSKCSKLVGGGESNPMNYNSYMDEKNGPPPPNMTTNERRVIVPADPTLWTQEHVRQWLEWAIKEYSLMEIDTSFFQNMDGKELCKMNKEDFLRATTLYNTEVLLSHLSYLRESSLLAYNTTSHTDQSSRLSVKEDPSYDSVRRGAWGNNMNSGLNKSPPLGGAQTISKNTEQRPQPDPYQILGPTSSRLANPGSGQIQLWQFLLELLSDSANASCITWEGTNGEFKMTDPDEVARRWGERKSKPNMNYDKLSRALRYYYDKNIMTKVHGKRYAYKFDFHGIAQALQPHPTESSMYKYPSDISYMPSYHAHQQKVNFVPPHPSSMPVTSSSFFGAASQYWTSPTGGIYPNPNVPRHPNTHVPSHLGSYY
# Outline: (§1)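 Human transcription factors carrying a GST fusion were produced in yeast, bound to glutathione beads, tagged with DNA barcodes and pooled together with a tag-only sample. Each pool was held with 200 nmole of a random double-stranded 16-mer DNA library in Tris/NaCl/DTT/glycerol buffer for 30 min at room temperature, then washed, crosslinked in 0.1% formaldehyde, proximity-ligated with BsaI/T4 ligase (1 h, 37 °C), PCR-amplified and sequenced on an Illumina NextSeq500. Binding signal is the read frequency of each hexamer for a given factor divided by its frequency in the tag-only sample.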
# ELK1 = biological target: T2, ELK1 (Homo sapiens, UniProt P19419 1-428)
# T2 sequence: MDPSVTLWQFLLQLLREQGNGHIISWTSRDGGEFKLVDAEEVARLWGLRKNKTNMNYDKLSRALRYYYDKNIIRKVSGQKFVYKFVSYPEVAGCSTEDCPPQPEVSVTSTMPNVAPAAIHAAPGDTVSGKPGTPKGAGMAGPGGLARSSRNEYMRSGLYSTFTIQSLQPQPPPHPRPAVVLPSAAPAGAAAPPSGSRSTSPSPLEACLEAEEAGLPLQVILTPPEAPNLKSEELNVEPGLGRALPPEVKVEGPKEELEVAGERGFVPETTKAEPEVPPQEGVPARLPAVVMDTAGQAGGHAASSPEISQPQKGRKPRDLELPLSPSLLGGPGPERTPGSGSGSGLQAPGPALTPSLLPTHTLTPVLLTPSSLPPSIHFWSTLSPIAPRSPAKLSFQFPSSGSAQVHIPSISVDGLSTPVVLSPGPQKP
# Outline: as §1
# GABPA = biological target: T3, GABPA (Homo sapiens, UniProt Q06546 1-454)
# T3 sequence: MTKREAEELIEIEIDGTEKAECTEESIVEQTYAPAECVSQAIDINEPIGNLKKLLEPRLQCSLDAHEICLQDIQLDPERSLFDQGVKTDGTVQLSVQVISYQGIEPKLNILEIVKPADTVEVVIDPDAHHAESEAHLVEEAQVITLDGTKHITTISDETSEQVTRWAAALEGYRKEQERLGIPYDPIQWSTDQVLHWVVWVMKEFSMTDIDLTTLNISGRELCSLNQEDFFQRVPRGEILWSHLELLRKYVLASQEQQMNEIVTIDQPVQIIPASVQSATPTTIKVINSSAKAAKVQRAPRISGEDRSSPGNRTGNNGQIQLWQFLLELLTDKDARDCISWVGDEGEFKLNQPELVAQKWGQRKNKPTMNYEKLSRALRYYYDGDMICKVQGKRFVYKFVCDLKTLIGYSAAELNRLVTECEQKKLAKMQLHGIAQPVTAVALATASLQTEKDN
# Outline: as §1
# ERG = biological target: T4, ERG (Homo sapiens, UniProt P11308 1-479)
# T4 sequence: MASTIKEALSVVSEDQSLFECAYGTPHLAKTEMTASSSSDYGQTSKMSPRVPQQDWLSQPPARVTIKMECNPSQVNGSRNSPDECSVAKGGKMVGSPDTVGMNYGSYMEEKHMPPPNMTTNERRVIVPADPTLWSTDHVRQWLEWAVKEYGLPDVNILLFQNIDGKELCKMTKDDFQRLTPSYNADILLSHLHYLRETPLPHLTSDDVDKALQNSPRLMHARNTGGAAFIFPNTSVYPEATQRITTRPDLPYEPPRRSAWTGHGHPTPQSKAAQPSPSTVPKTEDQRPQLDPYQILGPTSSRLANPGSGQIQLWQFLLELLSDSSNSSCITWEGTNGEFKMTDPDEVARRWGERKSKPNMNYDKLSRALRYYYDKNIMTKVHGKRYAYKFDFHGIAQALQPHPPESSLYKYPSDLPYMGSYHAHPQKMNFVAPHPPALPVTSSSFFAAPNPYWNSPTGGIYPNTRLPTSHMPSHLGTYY
# Outline: as §1
# ELF1 = ELF1 (Homo sapiens, UniProt P32519 1-619)
# ELF1, sequence (P32519 whole entry): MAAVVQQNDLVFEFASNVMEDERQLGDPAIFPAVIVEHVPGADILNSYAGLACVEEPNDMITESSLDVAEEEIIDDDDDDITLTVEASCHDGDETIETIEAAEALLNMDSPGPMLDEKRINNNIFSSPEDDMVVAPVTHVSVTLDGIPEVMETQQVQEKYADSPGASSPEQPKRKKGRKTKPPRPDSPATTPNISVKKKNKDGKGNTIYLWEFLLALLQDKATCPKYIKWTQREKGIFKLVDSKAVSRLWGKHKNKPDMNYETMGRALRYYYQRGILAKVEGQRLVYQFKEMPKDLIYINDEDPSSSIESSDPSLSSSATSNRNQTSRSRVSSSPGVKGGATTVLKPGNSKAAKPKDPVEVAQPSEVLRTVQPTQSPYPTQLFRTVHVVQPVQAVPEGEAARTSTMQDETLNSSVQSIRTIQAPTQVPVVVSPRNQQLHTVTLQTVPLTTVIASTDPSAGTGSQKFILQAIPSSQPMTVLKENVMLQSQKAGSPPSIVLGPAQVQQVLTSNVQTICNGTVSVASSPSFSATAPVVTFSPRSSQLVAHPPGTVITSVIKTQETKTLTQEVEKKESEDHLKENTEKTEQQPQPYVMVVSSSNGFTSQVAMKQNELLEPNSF
# Outline: as §1
# EHF = biological target: T5, EHF (Homo sapiens, UniProt Q9NZC4 1-300)
# T5 sequence: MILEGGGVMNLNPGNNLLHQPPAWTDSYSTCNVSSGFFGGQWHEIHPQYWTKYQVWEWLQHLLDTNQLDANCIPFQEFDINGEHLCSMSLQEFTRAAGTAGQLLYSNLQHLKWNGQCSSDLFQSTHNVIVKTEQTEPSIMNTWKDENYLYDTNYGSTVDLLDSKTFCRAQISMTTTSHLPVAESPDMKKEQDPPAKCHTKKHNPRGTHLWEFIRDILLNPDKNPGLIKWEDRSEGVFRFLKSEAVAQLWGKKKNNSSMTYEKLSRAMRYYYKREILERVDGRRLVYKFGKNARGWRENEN
# Outline: as §1
# SPI1 = SPI1 (Homo sapiens, UniProt P17947 1-270)
# Outline: as §1
# SPIB = SPIB (Homo sapiens, UniProt Q01892 1-262)
# SPIB, sequence (Q01892 whole entry): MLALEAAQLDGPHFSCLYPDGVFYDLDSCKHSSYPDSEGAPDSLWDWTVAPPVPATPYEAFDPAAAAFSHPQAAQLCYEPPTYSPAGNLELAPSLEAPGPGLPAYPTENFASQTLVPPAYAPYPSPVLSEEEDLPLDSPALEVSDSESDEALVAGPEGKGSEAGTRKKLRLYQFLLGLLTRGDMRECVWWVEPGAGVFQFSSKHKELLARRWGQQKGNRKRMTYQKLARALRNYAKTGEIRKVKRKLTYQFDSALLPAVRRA
# Outline: as §1
# ELK3 = biological target: T6, ELK3 (Homo sapiens, UniProt P41970 1-407)
# T6 sequence: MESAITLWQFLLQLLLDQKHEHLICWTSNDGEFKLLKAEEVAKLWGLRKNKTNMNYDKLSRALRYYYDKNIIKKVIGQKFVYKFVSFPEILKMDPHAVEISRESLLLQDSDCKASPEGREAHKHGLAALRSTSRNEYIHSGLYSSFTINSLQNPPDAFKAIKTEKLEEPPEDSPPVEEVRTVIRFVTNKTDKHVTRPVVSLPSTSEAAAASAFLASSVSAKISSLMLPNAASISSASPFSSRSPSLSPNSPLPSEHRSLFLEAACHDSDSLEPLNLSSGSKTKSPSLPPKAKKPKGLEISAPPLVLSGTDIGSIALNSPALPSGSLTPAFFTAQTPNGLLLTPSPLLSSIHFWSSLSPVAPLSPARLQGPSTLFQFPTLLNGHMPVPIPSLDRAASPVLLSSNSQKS
# Outline: as §1
# FEV = biological target: T7, FEV (Homo sapiens, UniProt Q99581 1-238)
# T7 sequence: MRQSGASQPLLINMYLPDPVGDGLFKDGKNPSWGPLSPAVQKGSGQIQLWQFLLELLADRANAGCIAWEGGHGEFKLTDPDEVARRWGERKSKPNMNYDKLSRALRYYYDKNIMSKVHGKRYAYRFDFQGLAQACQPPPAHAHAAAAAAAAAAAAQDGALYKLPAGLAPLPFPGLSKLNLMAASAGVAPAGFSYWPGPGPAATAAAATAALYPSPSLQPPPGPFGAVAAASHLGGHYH
# Outline: as §1
# ETV5 = ETV5 (Homo sapiens, UniProt P41161 1-510)
# ETV5, sequence (P41161 whole entry): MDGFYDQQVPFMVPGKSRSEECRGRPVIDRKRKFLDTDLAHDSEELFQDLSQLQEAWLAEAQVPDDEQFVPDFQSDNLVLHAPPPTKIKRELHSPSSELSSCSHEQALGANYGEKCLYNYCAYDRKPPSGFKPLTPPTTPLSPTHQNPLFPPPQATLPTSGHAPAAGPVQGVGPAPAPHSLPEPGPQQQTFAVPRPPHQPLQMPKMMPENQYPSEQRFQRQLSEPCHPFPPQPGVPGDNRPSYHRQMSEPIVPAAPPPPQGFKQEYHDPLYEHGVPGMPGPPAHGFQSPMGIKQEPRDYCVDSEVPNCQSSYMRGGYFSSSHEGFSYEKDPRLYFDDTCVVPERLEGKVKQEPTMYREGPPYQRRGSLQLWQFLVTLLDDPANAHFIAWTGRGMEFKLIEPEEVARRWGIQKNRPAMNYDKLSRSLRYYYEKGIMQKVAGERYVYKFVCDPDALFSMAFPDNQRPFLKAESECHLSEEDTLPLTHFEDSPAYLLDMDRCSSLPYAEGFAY
# Outline: as §1
# SPIC = biological target: T8, SPIC (Homo sapiens, UniProt Q8N5J4 1-248)
# T8 sequence: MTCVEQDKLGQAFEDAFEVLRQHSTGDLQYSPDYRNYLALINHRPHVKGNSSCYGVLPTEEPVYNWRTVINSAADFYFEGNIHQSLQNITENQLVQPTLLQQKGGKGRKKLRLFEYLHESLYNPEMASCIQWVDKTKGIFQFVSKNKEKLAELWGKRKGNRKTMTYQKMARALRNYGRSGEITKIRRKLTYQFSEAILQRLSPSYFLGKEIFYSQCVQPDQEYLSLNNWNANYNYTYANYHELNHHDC
# Outline: as §1
# ELF4 = ELF4 (Homo sapiens, UniProt Q99607 1-663)
# ELF4, sequence (Q99607 whole entry): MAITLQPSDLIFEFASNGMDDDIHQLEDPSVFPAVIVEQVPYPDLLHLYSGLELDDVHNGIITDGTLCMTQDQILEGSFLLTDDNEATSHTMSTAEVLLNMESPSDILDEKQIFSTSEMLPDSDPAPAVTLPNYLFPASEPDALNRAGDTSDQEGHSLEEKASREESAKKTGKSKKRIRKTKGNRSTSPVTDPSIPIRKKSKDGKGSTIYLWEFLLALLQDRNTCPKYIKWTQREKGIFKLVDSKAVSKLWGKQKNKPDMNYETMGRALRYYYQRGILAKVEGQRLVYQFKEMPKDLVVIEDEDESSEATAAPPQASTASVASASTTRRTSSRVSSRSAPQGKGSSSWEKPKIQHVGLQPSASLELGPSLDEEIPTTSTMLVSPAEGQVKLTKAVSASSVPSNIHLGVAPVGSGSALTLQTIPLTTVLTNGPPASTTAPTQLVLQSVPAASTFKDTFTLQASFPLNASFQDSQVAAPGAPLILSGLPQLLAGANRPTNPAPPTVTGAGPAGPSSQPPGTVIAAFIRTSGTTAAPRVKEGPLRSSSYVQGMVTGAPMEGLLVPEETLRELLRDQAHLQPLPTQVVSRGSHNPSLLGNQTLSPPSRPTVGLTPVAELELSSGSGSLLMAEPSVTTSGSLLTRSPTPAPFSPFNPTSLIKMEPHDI
# Outline: as §1
# ETV1 = ETV1 (Homo sapiens, UniProt P50549 1-477)
# ETV1, sequence (P50549 whole entry): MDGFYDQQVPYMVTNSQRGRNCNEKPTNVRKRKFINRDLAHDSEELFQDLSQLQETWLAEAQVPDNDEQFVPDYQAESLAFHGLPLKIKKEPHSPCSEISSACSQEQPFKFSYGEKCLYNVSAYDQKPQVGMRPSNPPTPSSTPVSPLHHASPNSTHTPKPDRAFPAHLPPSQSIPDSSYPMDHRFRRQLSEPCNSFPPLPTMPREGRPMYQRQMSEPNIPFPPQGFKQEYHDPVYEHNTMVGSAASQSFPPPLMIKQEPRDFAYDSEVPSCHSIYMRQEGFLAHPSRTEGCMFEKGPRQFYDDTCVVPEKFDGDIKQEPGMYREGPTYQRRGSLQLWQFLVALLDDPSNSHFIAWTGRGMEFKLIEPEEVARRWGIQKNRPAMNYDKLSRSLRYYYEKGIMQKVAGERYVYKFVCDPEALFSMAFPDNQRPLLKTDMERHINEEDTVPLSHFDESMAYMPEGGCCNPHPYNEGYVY
# Outline: as §1
# ERF = biological target: T9, ERF (Homo sapiens, UniProt P50548 1-548)
# T9 sequence: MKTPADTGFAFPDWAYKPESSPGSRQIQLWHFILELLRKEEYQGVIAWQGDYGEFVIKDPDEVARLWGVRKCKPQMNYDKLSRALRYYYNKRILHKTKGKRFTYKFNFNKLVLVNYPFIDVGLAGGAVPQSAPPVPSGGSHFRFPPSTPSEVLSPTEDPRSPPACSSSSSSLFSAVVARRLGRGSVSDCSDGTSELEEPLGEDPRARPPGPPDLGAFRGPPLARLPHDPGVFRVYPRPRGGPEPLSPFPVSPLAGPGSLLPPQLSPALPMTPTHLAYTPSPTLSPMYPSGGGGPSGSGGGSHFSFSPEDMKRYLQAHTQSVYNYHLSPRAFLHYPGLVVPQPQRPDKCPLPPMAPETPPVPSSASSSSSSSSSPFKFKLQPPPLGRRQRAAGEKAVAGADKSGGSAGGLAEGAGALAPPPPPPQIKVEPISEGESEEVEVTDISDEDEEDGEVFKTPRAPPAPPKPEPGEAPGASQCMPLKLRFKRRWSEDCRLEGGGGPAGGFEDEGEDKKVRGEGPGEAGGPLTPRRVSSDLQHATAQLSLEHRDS
# Outline: as §1
# ETV3L = biological target: T10, ETV3L (Homo sapiens, UniProt Q6ZN32 1-361)
# T10 sequence: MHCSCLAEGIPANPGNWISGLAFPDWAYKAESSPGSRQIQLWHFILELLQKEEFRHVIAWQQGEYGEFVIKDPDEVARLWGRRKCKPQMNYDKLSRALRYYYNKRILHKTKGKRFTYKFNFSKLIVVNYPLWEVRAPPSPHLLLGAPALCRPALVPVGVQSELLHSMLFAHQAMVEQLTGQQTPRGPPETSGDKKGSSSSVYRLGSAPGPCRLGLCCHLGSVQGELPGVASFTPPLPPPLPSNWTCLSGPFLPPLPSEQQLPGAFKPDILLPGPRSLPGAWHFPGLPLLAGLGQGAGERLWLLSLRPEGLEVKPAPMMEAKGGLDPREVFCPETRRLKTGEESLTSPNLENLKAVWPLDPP
# Outline: as §1
# ETS2 = biological target: T11, ETS2 (Homo sapiens, UniProt P15036 1-469)
# T11 sequence: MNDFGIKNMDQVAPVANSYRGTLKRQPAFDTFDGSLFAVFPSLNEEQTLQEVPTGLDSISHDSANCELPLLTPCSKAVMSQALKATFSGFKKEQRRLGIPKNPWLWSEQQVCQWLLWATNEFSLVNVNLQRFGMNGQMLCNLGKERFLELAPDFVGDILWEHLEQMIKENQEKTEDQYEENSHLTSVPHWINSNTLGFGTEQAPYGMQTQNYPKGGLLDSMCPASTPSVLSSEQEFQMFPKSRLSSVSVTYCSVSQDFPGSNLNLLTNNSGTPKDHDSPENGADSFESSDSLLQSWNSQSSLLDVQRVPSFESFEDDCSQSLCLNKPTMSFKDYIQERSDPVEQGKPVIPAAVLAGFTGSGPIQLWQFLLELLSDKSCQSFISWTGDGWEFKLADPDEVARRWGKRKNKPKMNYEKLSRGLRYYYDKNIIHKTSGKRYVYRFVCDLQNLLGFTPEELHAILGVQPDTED
# Outline: as §1
# ETV3 = biological target: T12, ETV3 (Homo sapiens, UniProt P41162-2 1-143)
# T12 sequence: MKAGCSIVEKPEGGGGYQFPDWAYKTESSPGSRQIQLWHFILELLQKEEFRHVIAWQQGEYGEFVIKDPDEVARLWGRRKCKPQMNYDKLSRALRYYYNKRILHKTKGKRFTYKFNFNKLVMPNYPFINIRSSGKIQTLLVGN
# Outline: as §1
# ETV6 = ETV6 (Homo sapiens, UniProt P41212 1-452)
# ETV6, sequence (P41212 whole entry): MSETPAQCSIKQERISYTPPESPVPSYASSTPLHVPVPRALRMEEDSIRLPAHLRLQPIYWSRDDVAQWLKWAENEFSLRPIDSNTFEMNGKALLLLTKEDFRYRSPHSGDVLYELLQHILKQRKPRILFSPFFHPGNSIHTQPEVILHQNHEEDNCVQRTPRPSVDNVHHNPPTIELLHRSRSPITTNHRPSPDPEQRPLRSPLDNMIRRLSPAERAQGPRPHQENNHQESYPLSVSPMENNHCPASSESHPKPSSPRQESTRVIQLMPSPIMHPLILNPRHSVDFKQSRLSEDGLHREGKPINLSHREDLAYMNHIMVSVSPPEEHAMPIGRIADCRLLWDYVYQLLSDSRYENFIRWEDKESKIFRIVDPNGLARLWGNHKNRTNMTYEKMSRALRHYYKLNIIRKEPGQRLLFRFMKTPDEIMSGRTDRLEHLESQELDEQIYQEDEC
# Outline: as §1
sequence,measurement,setting,value
CTGCGG,binding signal,FLI1,"1.23 fold enrichment (6-mer frequency, TF over GST control)"
same,binding signal,ELK1,"1.26 fold enrichment (6-mer frequency, TF over GST control)"
same,binding signal,GABPA,"1.05 fold enrichment (6-mer frequency, TF over GST control)"
same,binding signal,ERG,"1.1 fold enrichment (6-mer frequency, TF over GST control)"
same,binding signal,ELF1,"1.18 fold enrichment (6-mer frequency, TF over GST control)"
same,binding signal,EHF,"1.3 fold enrichment (6-mer frequency, TF over GST control)"
same,binding signal,SPI1,"1.03 fold enrichment (6-mer frequency, TF over GST control)"
same,binding signal,SPIB,"1.09 fold enrichment (6-mer frequency, TF over GST control)"
same,binding signal,ELK3,"1.05 fold enrichment (6-mer frequency, TF over GST control)"
same,binding signal,FEV,"1.07 fold enrichment (6-mer frequency, TF over GST control)"
same,binding signal,ETV5,"1.16 fold enrichment (6-mer frequency, TF over GST control)"
same,binding signal,SPIC,"1.06 fold enrichment (6-mer frequency, TF over GST control)"
same,binding signal,ELF4,"1.14 fold enrichment (6-mer frequency, TF over GST control)"
same,binding signal,ETV1,"1.15 fold enrichment (6-mer frequency, TF over GST control)"
same,binding signal,ERF,"1.04 fold enrichment (6-mer frequency, TF over GST control)"
same,binding signal,ETV3L,"1.17 fold enrichment (6-mer frequency, TF over GST control)"
same,binding signal,ETS2,"1.12 fold enrichment (6-mer frequency, TF over GST control)"
same,binding signal,ETV3,"1.14 fold enrichment (6-mer frequency, TF over GST control)"
same,binding signal,ETV6,"1.09 fold enrichment (6-mer frequency, TF over GST control)"
